# Source: PubChem BioAssay (Broad Institute)
# PAX8 inh HTS: lowers PAX8-driven luciferase in RMG-I cells. RMG-I TPO-luciferase reporter, SteadyGlo, 24 h. 1.2% of 360,000 active. inhibition, % at 12.6 µM;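 active = mean replicate inhibition at least 60% with every replicate also reaching 60%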;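 also: luciferase light reporting Pax8 driven TPO promoter activity; plate controls were median of neutral control wells for no effect and mitoxantrone controls for full effect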
# rRNA inh HTS: inhibitors of bacterial rRNA selective over humanized ribosomes; E. coli WT GFP vs humanized-ribosome RFP mutants, fluorescence, 24 h; stronger effect = lower value; DMSO median 0, no signal -100; GFP signal change (wild-type ribosome), % (concentration not given with the values); 1.6% of 350,000 active; AID 720706;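 active = significant combined selectivity score with lowered wild-type GFP, culture density cut under 30%, mutant RFP and density less affected; inactive = any of these conditions unmet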
# EWS-Fli block: inhibitors of EWS/Fli oncoprotein transcriptional activity; A673 NR0B1-luciferase reporter, viability-normalised; 0.67% of 350,000 active; inhibition, % at 12.6 µM;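 active = mean inhibition of at least 50% after viability correction, with every replicate also passing that limit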;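 also: firefly luciferase signal divided by Alamar Blue viability fluorescence both relative to DMSO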
# LGR2 inh: blocks bursicon-induced cAMP signaling via Drosophila LGR2; HEK293 LGR2, CRE-luciferase, bursicon-stimulated, 4 h; inhibition, % at 9.99 µM; 0.35% of 380,000 active; AID 720647;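 active = drop in luminescence signal, shown as inhibition above about 50% in the replicate tests, limit read from the data, passing the limit was not always enough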;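 also: agonist challenge used bursicon conditioned medium at about half maximal strength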
# PGC1a acetyl inh: lowers PGC1a acetylation signal in U2OS cells | AlphaScreen anti-acetyl-lysine; with virally co-expressed GCN5 acetyltransferase | inhibition, % at 15.6 µM | 0.17% of 350,000 active;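 active = every replicate shows inhibition of at least 40%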;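 also: 0% = neutral control wells and 100% = positive control wells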
# SIRT5 block: blocks human SIRT5 desuccinylation of peptide; Q9NXA8; inhibition, % at 15 µM; Purified SirT5, succinyl-peptide AMC, trypsin-coupled fluorescence; 1.1% of 330,000 active; in the data active = inhibition above about 15%
# Target sequence (Q9NXA8 whole entry, looked up): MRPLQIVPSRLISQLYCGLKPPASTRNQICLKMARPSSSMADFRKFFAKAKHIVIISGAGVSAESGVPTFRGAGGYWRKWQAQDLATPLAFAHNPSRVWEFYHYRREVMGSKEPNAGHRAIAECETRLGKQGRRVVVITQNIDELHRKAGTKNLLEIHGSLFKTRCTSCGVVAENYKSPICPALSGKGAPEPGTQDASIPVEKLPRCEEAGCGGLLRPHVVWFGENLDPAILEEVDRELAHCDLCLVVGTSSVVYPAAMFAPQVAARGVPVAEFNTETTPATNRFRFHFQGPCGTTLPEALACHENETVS
# Active calls of the source: *; ? = inconclusive; · = no result given. Compounds with a hit are over-represented: about 3.4% of the library has one in this group of screens.
SMILES,PAX8 inh HTS,rRNA inh HTS,EWS-Fli block,LGR2 inh,PGC1a acetyl inh,SIRT5 block
C[C@H]1CN([C@@H](C)CO)C(=O)CCCn2cc(nn2)CO[C@H]1CN(C)Cc1ccccc1,·,-2,3,3,6,25*
CC(=O)N(C)C[C@H]1Oc2ncccc2C(=O)N(C)C[C@@H]1C,·,2,·,·,·,·
Cc1ccc(S(=O)(=O)N(C)C[C@H]2OCCCC[C@H](C)Oc3ccc(NC(=O)CCC(F)(F)F)cc3C(=O)N([C@@H](C)CO)C[C@H]2C)cc1,-13,0,-14,20,-6,5
O=C(C[C@@H]1C[C@@H]2c3cc(NC(=O)C4CCC4)ccc3O[C@@H]2[C@H](CO)O1)NCc1ccc(-c2ccccc2)cc1,-21,-1,-3,-20,-1,3
CCn1cc(C(=O)NCc2cccs2)c(=O)c2ccc(C)nc21,·,·,·,1,21,·
C[C@@H]1CN([C@H](C)CO)C(=O)c2cccc(NC(=O)C3CCOCC3)c2O[C@@H]1CN(C)Cc1ccc(C(=O)Nc2ccccc2N)cc1,·,5,34,-7,14,16*
C[C@H]1CN([C@@H](C)CO)S(=O)(=O)c2ccc(C3=CCCCC3)cc2O[C@@H]1CN(C)S(=O)(=O)c1ccc(F)cc1,·,-3,34,15,-12,33*
COc1ccc2c3c(n(C)c2c1)[C@@H](CO)N(S(C)(=O)=O)CC31CCN(C(=O)CN(C)C)CC1,·,2,-1,3,-5,·
CCOc1ccc(-c2c(=O)n(O)c3ccccc3[n+]2[O-])cc1,-147,-20*,-102,-80,-3,0
CCCNC(=O)N1CC2(C1)CN(C(=O)COC)[C@H](CO)c1[nH]c3cc(OC)ccc3c12,61*,2,0,-1,5,-6
CC(=O)N1c2c(cc(Br)cc2S(=O)(=O)N2CCOCC2)CC1C (stereo not drawn),·,·,·,·,10,·
Cc1ccccc1-c1ccc2c(c1)O[C@H](CN(C)C(=O)Nc1ccc(C(F)(F)F)cc1)[C@@H](C)CN([C@H](C)CO)S2(=O)=O,77*,2,9,14,9,2
Cc1cc(SCC(=O)c2ccccc2)n2ncc(-c3ccccc3)c2n1,-44,-51*,-104,-62,·,-2
CC(C)c1ccc(/C=N/NC(=O)c2ccccn2)cc1,-15,-2,28,75*,-2,1
Cc1ccc(-n2nnc(-c3nccs3)n2)cc1,36,-10,82*,-12,13,·
Oc1ccc(-c2c(-c3ccsc3)sc3ccccc23)cc1,-20,-22,4,2,2,·
Cc1cc(/C=C\c2ccc3cc(N(C)C)ccc3[n+]2C)c(C)n1-c1ccccc1,·,·,·,·,68*,·
Cc1nc(N/N=C/c2ccccn2)sc1C,73*,-51,?,102*,·,-2
COC(=O)c1cc(C(=O)N2CCN(c3ncccn3)CC2)cc([N+](=O)[O-])c1,6,2,-6,-4,·,-2
COCC#Cc1ccc([C@@H]2[C@@H](CO)N3C(=O)CN(C(=O)Nc4ccc(F)cc4)C[C@H]23)cc1,5,-5,3,9,1,-5
O=C(NCCc1ccccc1)c1ccc(S(=O)(=O)N2CCCCC2)cc1,-22,4,-4,-4,-2,·
CC(C)NC(=O)Nc1ccc2c(c1)CC(=O)N([C@@H](C)CO)C[C@@H](C)[C@@H](CN(C)C(=O)Nc1ccc(F)cc1)O2,-9,3,-1,-3,-4,-2
Cc1ccc(-n2c(Cc3cccc4ccccc34)n[nH]c2=S)c(C)c1,-2,-45*,10,5,-4,7
Cc1nn(C)cc1NC(=O)C[C@@H]1CC[C@H]2[C@@H](COc3ccc(NC(=O)NC(C)C)cc3C(=O)N2C)O1,0,4,11,13,7,-5
O=C(NCc1cc(C(F)(F)F)cc(C(F)(F)F)c1)C1CC(c2ccccc2[N+](=O)[O-])=NO1 (stereo not drawn),19,-27,20,16,-7,3
SMILES,PAX8 inh HTS,rRNA inh HTS,EWS-Fli block,LGR2 inh,PGC1a acetyl inh,SIRT5 block
COc1ccc(NC(=O)Nc2ccc3c(c2)C(=O)N([C@@H](C)CO)C[C@@H](C)[C@@H](CN(C)Cc2ccc(C(F)(F)F)cc2)OCCCC[C@@H](C)O3)cc1,84*,1,-1,17,-7,17*
COc1ccc(NC(=O)c2ccc3c(c2)N(C)CCS3)cc1,-94,-1,-69,-62,·,-8
C[C@@H]1CN([C@H](C)CO)C(=O)c2cc(C#CCN(C)C)cnc2O[C@H]1CN(C)C(=O)c1cccc(F)c1,·,-1,2,-14,13,-1
CCOC1=C/C(=C/c2c(N)n3nc(CC(=O)N4CCCCC4)sc3nc2=O)C=CC1=O,-4,4,·,17,15,32*
Cc1c(C(=O)OCC(C)C)[nH]c2c1C(=O)CC(c1cccs1)C2 (stereo not drawn),53,·,·,·,-19,·
Cc1ccc(S(=O)(=O)N(C)C[C@@H]2Oc3ccc(NC(=O)Nc4ccc(C(F)(F)F)cc4)cc3CC(=O)N([C@H](C)CO)C[C@@H]2C)cc1,97*,3,?,28,14,6
COc1ccc(S(=O)(=O)N(C)C[C@@H]2OCCCC[C@@H](C)Oc3ccc(NS(=O)(=O)c4ccc(Cl)cc4)cc3C(=O)N([C@H](C)CO)C[C@H]2C)cc1,·,2,·,·,·,·
O=C(C[C@H]1CC[C@@H](NC(=O)Nc2ccccc2)[C@H](CO)O1)NCc1cccc(F)c1,-11,1,2,6,-4,-2
Cc1ccnc(SCc2cn3c(C)cccc3n2)n1,-13,-10,-48,-23,·,0
O=C(NNC(=O)c1ccccc1O)c1cc2ccccc2o1,-46,-31*,-41,-14,3,-3
O=[N+]([O-])c1ccc(/C=N/Nc2ncccc2[N+](=O)[O-])s1,-3,8,-66,-30,-6,-3
COc1ccc(-n2c(-c3ccc(Cl)cc3)c[n+]3c2CCc2ccccc2-3)cc1,94*,-59,23,0,-36,1
N#CCC(=O)Nc1ncc(Cc2ccccc2Cl)s1,-4,-19,8,8,0,15*
Cc1c(O)ccc(/C(Cc2ccc3ccccc3n2)=N\N)c1O,-19,-25*,10,-21,-21,-1
COc1ccc2c3c(n(C)c2c1)[C@H](CO)N(C(=O)Nc1ccc(F)cc1)CC31CN(C(=O)Nc2c(C)noc2C)C1,·,-3,7,2,·,1
COc1cc2c(cc1OC)CN(C(=O)c1cc(S(=O)(=O)N3CCOCC3)ccc1Cl)CC2,4,·,·,·,·,·
CCOc1ccc2nc(NC(=O)CSCC(=O)Nc3cc(C)on3)sc2c1,-35,17,60*,-16,·,0
